In PubChem BioAssay AID504329 (Southern Research Specialized Biocontainment Screening …, 2011) one finds inhibition data, which are given here for 54 compounds.

Out of some 340,000 compounds screened, about 1,000 (0.29%) were called active. These entries were drawn from the full list. Results with a measured potency or affinity are listed apart. A number with no mark means an inactive call. Rule as the data show it: inconclusive = inhibition above about 27% without an active follow-up result; inactive = below that.

The nature of this assay: H1N1 influenza NS1A inhibitors, functional cell based assay (AID 504329). The conditions noted are these: percent inhibition, at 12.5 µM, active compounds read high.
`COCC1CCN(C(=O)C2CCC(=O)N(C3CCCCCC3)C2)CC1` (centres undefined): the inhibition was 8.12%.

As for `COC(=O)CN1C(=O)Nc2ccc(Cl)cc2C1c1ccccc1` (centres undefined), the inhibition is 4.9%.

As to `CC(=O)c1nn(-c2cccc(C)c2)cc1C(=O)c1cccc(Br)c1`, the inhibition was 2.16%.

As to `O=C(Nc1ccc(F)cc1)c1ccc(CSc2ccc(Cl)cc2)o1`, the inhibition is -1.55%.

Take `C=CCn1c(SCC(=O)C(C)(C)C)nnc1-c1ccccn1`: the inhibition was -6.69%.

With `COc1ccccc1N1CCN(S(=O)(=O)c2c(C(=O)N3CCOCC3)c(C)n(C)c2C)CC1`, the inhibition was 6.32%.

In the case of `CCCCCOc1ccc(C(O)C(CN2CCOCC2)c2ccccc2)cc1` (centres undefined), the inhibition was -5.3%.

For the compound `C[C@H](CO)N1C[C@H](C)[C@@H](CN(C)Cc2ccncc2)Oc2c(NS(=O)(=O)c3ccccc3)cccc2C1=O`, the inhibition was -17%.

For `O=C(CSc1n[nH]c(-c2ccco2)n1)Nc1ccc(F)cc1`, the inhibition is 7.45%.

As for `COc1ccc(NC(=O)CSc2ccccn2)cc1`, the inhibition is 4.92%.

With `O=C(CSc1n[nH]c(-c2ccncc2)n1)Nc1ccc(F)cc1`, the inhibition was 0.02%.

With `Cc1ccc(C)c(NC(=O)CSc2n[nH]c(-c3ccncc3)n2)c1`, the inhibition is -3.36%.

For the compound `Cc1ccccc1NC(=O)CSc1n[nH]c(-c2ccccn2)n1`, the inhibition is -5.83%.

As to `O=C(CSc1n[nH]c(-c2cccnc2)n1)Nc1ccc(Cl)cc1`, the inhibition is 2.6%.

For `O=C(CSc1n[nH]c(-c2ccncc2)n1)Nc1ccc(Cl)cc1`, the inhibition was -0.89%.

As to `COc1ccc(NC(=O)CSc2n[nH]c(-c3ccco3)n2)cc1`, the inhibition is -5.29%.

In the case of `C[C@@H](NC(=O)Cn1cnc2c(NCc3ccccc3)ncnc21)c1cccc2ccccc12`, the inhibition is -9.17%.

In the case of `CCN(CC(=O)Nc1ccccc1C(F)(F)F)C(=O)CCS(=O)(=O)c1ccc(Cl)cc1`, the inhibition is -2.32%.

Regarding `CC(C)CN(C(=O)CN(C)CC(=O)Nc1ccc(Cl)c(C(F)(F)F)c1)c1c(N)n(CC(C)C)c(=O)[nH]c1=O`, the inhibition was -3.46%.

With `CN=C1CC(C)(C)CC(=O)/C1=C(/O)CCCN1C(=O)c2ccccc2C1=O`, the inhibition was -2.2%.

With `CC12CCC(=O)N1C(C(=O)Nc1nc(-c3ccc(F)c(F)c3)cs1)CS2` (centres undefined), the inhibition is -0.9%.

In the case of `Cc1cccc(NC(=S)NC2CC3CCCC(C2)N3CC(C)C)c1` (centres undefined), the inhibition was -0.58%.

For the compound `COc1cccc(CN2CC(C(=O)N(C)Cc3ccnc4ccccc34)CCC2=O)c1` (centres undefined), the inhibition is -0.38%.

On to `COc1cc2cc(CN(CCCN3CCOCC3)C(=O)Nc3ccccc3F)c(=O)[nH]c2cc1OC`, for which the inhibition is -7.1%.

On to `CCCCNC(=O)Cc1coc2ccc3ccccc3c12`, for which the inhibition is -8.22%.

Regarding `CCC(C)[C@H](NS(=O)(=O)c1ccc(C)cc1)C(=O)N1CCC(C(=O)N[C@H](C(=O)O)c2ccccc2)CC1` (some centres undefined), the inhibition is -3.12%.

For the compound `COc1ccc2[nH]c3c(c2c1)CCN1C(=O)C(CC(=O)NCCCn2ccnc2)C[C@H](C(=O)N2CCOCC2)[C@@]31C` (some centres undefined), the inhibition was -0.65%.

As to `COc1ccc(S(=O)(=O)N2CN3CCN(C3)C2)cc1OC`, the inhibition is -1.61%.

With `CC(=O)Nc1cccc(OCC(=O)NCCC2=CCCCC2)c1`, the inhibition was 5.18%.

With `Cc1ccc(NC(=O)CSc2n[nH]c(-c3ccncc3)n2)cc1`, the inhibition was -14.5%.

`Cc1ccc(NC(=O)CSc2n[nH]c(-c3ccco3)n2)cc1`: the inhibition was -7.19%.

On to `CCC(C)(C)C1CCc2[nH]nc(C(=O)NCCCNC(=O)OC(C)(C)C)c2C1` (centres undefined), for which the inhibition was 7.94%.

Consider `Cc1ccccc1CN1CCN(CC(=O)NCc2ccccc2)CC1`, for which the inhibition was -8.48%.

Take `COc1cc(C2CC(=O)Oc3c(C(CCN4CCOCC4)c4ccc(N(C)C)cc4)c(OC)cc(OC)c32)cc(OC)c1OC` (centres undefined): the inhibition was 19.5%.

For `COc1cc(C2CC(=O)Oc3c(C(CCN4CCN(c5ccccc5)CC4)c4ccc(N(C)C)cc4)c(OC)cc(OC)c32)cc(OC)c1OC` (centres undefined), the inhibition is 18%.

For the compound `COc1ccc(C2CC(=O)Oc3c(C(CCN4CCOCC4)c4cc(OC)c(OC)c(OC)c4)c(OC)cc(OC)c32)cc1` (centres undefined), the inhibition was -11.8%.

Turning to `COc1ccc(C(CCN2CCCC(C)C2)c2c(OC)cc(OC)c3c2OC(=O)CC3c2cc(OC)c(OC)c(OC)c2)cc1` (centres undefined), the inhibition is -7.41%.

On to `COc1cc(C(CCN2CCOCC2)c2c(OC)cc(OC)c3c2OC(=O)CC3c2ccc(N(C)C)cc2)cc(OC)c1OC` (centres undefined), for which the inhibition was 13.9%.

For `COc1ccc(C2CC(=O)Oc3c(C(CCN4CCN(c5ccccc5)CC4)c4ccc(N(C)C)cc4)c(OC)cc(OC)c32)cc1` (centres undefined), the inhibition is 16.5%.

Take `Cc1ccc(S(=O)(=O)NC(C)C(=O)Nc2ccc(C(N)=O)cc2)cc1` (centres undefined): the inhibition is 7.11%.

Turning to `CN1C(=O)/C(=C\c2ccncc2)SC1=Nc1ccccc1`, the inhibition was 2.83%.

For the compound `CC(CCc1ccccc1)NC(=O)c1ccco1` (centres undefined), the inhibition was 18.9%.

Regarding `COc1ccc(N=c2oc3c(OC)cccc3cc2C(=O)NCc2ccco2)c(OC)c1`, the inhibition is 10.4%.

On to `CCOc1ccccc1N(C(=O)c1snc(C(N)=O)c1N)C(C(=O)NCc1ccccc1)c1ccc(O)cc1` (centres undefined), for which the inhibition was 11.4%.

`CCOc1cc(/C=N/NC(=O)c2cccc([N+](=O)[O-])c2)ccc1OS(=O)(=O)c1ccccc1`: the inhibition was -5.88%.

Turning to `OCCC1CN(C2CSCCSC2)CCN1Cc1ccccc1` (centres undefined), the inhibition is -6.56%.

As for `CN1CCN(c2ccc(CNS(=O)(=O)c3ccc(F)cc3Cl)cc2)CC1`, the inhibition is -10.3%.

On to `Cc1nc(SCC(=O)NCc2ccccc2)c2c(=O)n(C)c(=O)n(C)c2n1`, for which the inhibition was -13.1%.

Turning to `Cc1ncc(CO)c(/C=N/NC(=O)c2ccccc2Br)c1O`, the inhibition is 18.5%.

As to `COc1ccccc1NS(=O)(=O)c1cccc(C(=O)N/N=C/c2c(CO)cnc(C)c2O)c1`, the inhibition is 17.7%.

Turning to `O=C(N/N=C/c1ccccn1)c1cccc(S(=O)(=O)N2CCCC2)c1`, the inhibition is -3%.

For the compound `COc1ccc(C(=O)N/N=C/c2c(CO)cnc(C)c2O)cc1`, the inhibition was 21.8%.

`Cc1ncc(CO)c(/C=N/NC(=O)c2ccoc2C)c1O`: the inhibition is 7.34%.

As to `Cc1ncc(CO)c(/C=N/NC(=O)c2ccc(O)cc2)c1O`, the inhibition is 15.5%.

The term inhibition denotes the drop in the measured response relative to a control, in per cent.
